Reference: PubChem BioAssay AID1159580 (chemical genetic matrix, 2015)
Screen size: about 5,500 compounds; about 2,000 (36%) were called active. Roughly 18% stayed inconclusive and do not appear here. This is one part of the list. A number with no mark means an inactive call. Rule as the data show it: active = normalized growth mostly below about 0.91 (no sharp cut-off); inconclusive = no clear call, values can overlap the other calls; inactive = mostly above about 0.92.

Assay: chemical genetic growth profiling, strain panel (AID 1159580);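 also: tested at 20 µM; growth read once vehicle control cultures reached saturation at 30 °C; 1 = growth at the plate median or of vehicle wells; lower values mean less growth of the strain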
Details: S. cerevisiae deletion strains, growth OD

**Q.** With `CC(C)=CCCC1(C)C=Cc2c(O)c3c(c(CC=C(C)C)c2O1)OC12C(=CCCC1C(C)(C)O[C@@]2(C/C=C(\C)C(=O)O)C(=O)O)C3=O` (stereo partly specified) as the molecule, how does the normalized growth (locus YKL009W, strain mrt4, active compounds read low) read?
**A.** The normalized growth was 1.11.

**Q.** And the normalized growth (locus YKL068W, active compounds read low)?
**A.** The normalized growth was 0.981.

**Q.** And the normalized growth (locus YKL085W, strain MDH1 (second series), active compounds read low)?
**A.** The normalized growth was 0.968.

**Q.** What about the normalized growth (locus YKL085W, strain MDH1, active compounds read low) of the same molecule?
**A.** Its normalized growth is 0.968.

**Q.** What about the normalized growth (locus YKL160W, strain elf1, active compounds read low) of the same molecule?
**A.** The normalized growth was 0.896 (active).

**Q.** What about the normalized growth (locus YKR001C, strain vps1, active compounds read low) of the same molecule?
**A.** Its normalized growth is 0.739 (active).

**Q.** And the normalized growth (locus YKR026C, strain gcn3, active compounds read low)?
**A.** The normalized growth was 1.

**Q.** What about the normalized growth (locus YKR091W, strain srl3, active compounds read low) of the same molecule?
**A.** The normalized growth was 0.998.

**Q.** What about the normalized growth (locus YLL001W, strain dnm1, active compounds read low) of the same molecule?
**A.** The normalized growth was 0.932.

**Q.** What about the normalized growth (locus YLL026W, active compounds read low) of the same molecule?
**A.** The normalized growth was 0.985.

**Q.** What about the normalized growth (locus YLL041C, strain sdh2, active compounds read low) of the same molecule?
**A.** Its normalized growth is 0.992.

**Q.** And the normalized growth (locus YLR027C, strain aat2, active compounds read low)?
**A.** Its normalized growth is 0.911 (active).

**Q.** And the normalized growth (locus YLR039C, strain RIC1, active compounds read low)?
**A.** Its normalized growth is 0.366 (active).

**Q.** And the normalized growth (locus YLR058C, strain SHM2, active compounds read low)?
**A.** The normalized growth was 0.803 (active).

**Q.** What about the normalized growth (locus YLR102C, strain apc9, active compounds read low) of the same molecule?
**A.** The normalized growth was 0.988.

**Q.** What about the normalized growth (locus YLR113W, strain HOG1, active compounds read low) of the same molecule?
**A.** The normalized growth was 0.882.

**Q.** And the normalized growth (locus YLR221C, strain rsa3, active compounds read low)?
**A.** Its normalized growth is 0.823 (active).

**Q.** And the normalized growth (locus YLR258W, strain gsy2, active compounds read low)?
**A.** The normalized growth was 0.924.

**Q.** What about the normalized growth (locus YLR262C, strain YPT6 (second series), active compounds read low) of the same molecule?
**A.** The normalized growth was 0.402 (active).

**Q.** And the normalized growth (locus YLR268W, strain sec22, active compounds read low)?
**A.** The normalized growth was 0.772 (active).

**Q.** And the normalized growth (locus YLR320W, strain mms22, active compounds read low)?
**A.** Its normalized growth is 0.646 (active).

**Q.** And the normalized growth (locus YLR330W, strain CHS5, active compounds read low)?
**A.** Its normalized growth is 0.845 (active).

**Q.** What about the normalized growth (locus YLR342W, strain FKS1 (second series), active compounds read low) of the same molecule?
**A.** The normalized growth was 0.77 (active).

**Q.** And the normalized growth (locus YLR342W, strain FKS1, active compounds read low)?
**A.** Its normalized growth is 0.818 (active).

**Q.** And the normalized growth (locus YLR357W, strain rsc2, active compounds read low)?
**A.** Its normalized growth is 1.01.

**Q.** And the normalized growth (locus YLR370C, strain arc18, active compounds read low)?
**A.** Its normalized growth is 0.988.

**Q.** What about the normalized growth (locus YLR371W, strain rom2, active compounds read low) of the same molecule?
**A.** Its normalized growth is 0.738 (active).

**Q.** What about the normalized growth (locus YLR384C, strain iki3, active compounds read low) of the same molecule?
**A.** The normalized growth was 1.02.

**Q.** What about the normalized growth (locus YLR418C, strain cdc73, active compounds read low) of the same molecule?
**A.** Its normalized growth is 0.509 (active).

**Q.** And the normalized growth (locus YML016C, strain PPZ1, active compounds read low)?
**A.** The normalized growth was 0.907 (active).

**Q.** And the normalized growth (locus YML032C, strain rad52, active compounds read low)?
**A.** The normalized growth was 0.828 (active).

**Q.** And the normalized growth (locus YML120C, strain ndi1, active compounds read low)?
**A.** Its normalized growth is 0.964.

**Q.** And the normalized growth (locus YML124C, strain tub3, active compounds read low)?
**A.** Its normalized growth is 0.948.

**Q.** What about the normalized growth (locus YMR058W, strain fet3, active compounds read low) of the same molecule?
**A.** The normalized growth was 0.258 (active).

**Q.** And the normalized growth (locus YMR078C, strain ctf18, active compounds read low)?
**A.** Its normalized growth is 0.973.

**Q.** What about the normalized growth (locus YMR125W, strain sto1, active compounds read low) of the same molecule?
**A.** Its normalized growth is 0.848 (active).

**Q.** What about the normalized growth (locus YMR129W, active compounds read low) of the same molecule?
**A.** Its normalized growth is 0.935.

**Q.** What about the normalized growth (locus YMR205C, strain PFK2, active compounds read low) of the same molecule?
**A.** Its normalized growth is 0.812 (active).

**Q.** And the normalized growth (locus YMR223W, strain ubp8, active compounds read low)?
**A.** Its normalized growth is 0.825 (active).

**Q.** And the normalized growth (locus YMR231W, strain pep5, active compounds read low)?
**A.** Its normalized growth is 0.762 (active).

**Q.** What about the normalized growth (locus YMR263W, strain SAP30, active compounds read low) of the same molecule?
**A.** Its normalized growth is 0.936.

**Q.** What about the normalized growth (locus YMR307W, strain GAS1, active compounds read low) of the same molecule?
**A.** The normalized growth was 0.317 (active).

**Q.** What about the normalized growth (locus YNL067W, strain RPL9B, active compounds read low) of the same molecule?
**A.** Its normalized growth is 0.917.

**Q.** What about the normalized growth (locus YNL071W, strain lat1, active compounds read low) of the same molecule?
**A.** The normalized growth was 0.463 (active).

**Q.** And the normalized growth (locus YNL128W, strain TEP1, active compounds read low)?
**A.** Its normalized growth is 0.797 (active).

**Q.** What about the normalized growth (locus YNL153C, strain GIM3, active compounds read low) of the same molecule?
**A.** The normalized growth was 0.847 (active).

**Q.** What about the normalized growth (locus YNL183C, strain NPR1, active compounds read low) of the same molecule?
**A.** The normalized growth was 0.895.

**Q.** And the normalized growth (locus YNL209W, strain ssb2, active compounds read low)?
**A.** Its normalized growth is 0.783 (active).

**Q.** And the normalized growth (locus YNL233W, strain BNI4, active compounds read low)?
**A.** The normalized growth was 0.823 (active).

**Q.** And the normalized growth (locus YNL248C, strain rpa49, active compounds read low)?
**A.** Its normalized growth is 0.935.

**Q.** What about the normalized growth (locus YNL250W, strain rad50, active compounds read low) of the same molecule?
**A.** The normalized growth was 0.956.

**Q.** What about the normalized growth (locus YNL271C, strain bni1, active compounds read low) of the same molecule?
**A.** The normalized growth was 0.947.

**Q.** And the normalized growth (locus YNL298W, strain CLA4, active compounds read low)?
**A.** The normalized growth was 0.963.

**Q.** What about the normalized growth (locus YNL307C, strain MCK1, active compounds read low) of the same molecule?
**A.** The normalized growth was 0.437 (active).

**Q.** And the normalized growth (locus YNL322C, strain KRE1 (second series), active compounds read low)?
**A.** The normalized growth was 1.04.

**Q.** And the normalized growth (locus YNL322C, strain KRE1, active compounds read low)?
**A.** The normalized growth was 0.923 (active).

**Q.** What about the normalized growth (locus YNR049C, strain mso1, active compounds read low) of the same molecule?
**A.** Its normalized growth is 0.986.

**Q.** What about the normalized growth (locus YNR052C, strain pop2, active compounds read low) of the same molecule?
**A.** Its normalized growth is 0.846 (active).

**Q.** And the normalized growth (locus YOL012C, strain htz1)?
**A.** The normalized growth was 0.267.

**Q.** What about the normalized growth (locus YOL147C, strain pex11, active compounds read low) of the same molecule?
**A.** The normalized growth was 0.867 (active).

**Q.** What about the normalized growth (locus YOR001W, strain rrp6, active compounds read low) of the same molecule?
**A.** The normalized growth was 0.901.

**Q.** What about the normalized growth (locus YOR061W, strain CKA2, active compounds read low) of the same molecule?
**A.** The normalized growth was 0.831 (active).

**Q.** What about the normalized growth (locus YOR069W, strain VPS5, active compounds read low) of the same molecule?
**A.** Its normalized growth is 0.847 (active).

**Q.** What about the normalized growth (locus YOR070C, strain gyp1, active compounds read low) of the same molecule?
**A.** The normalized growth was 0.931.

**Q.** And the normalized growth (locus YOR080W, strain dia2, active compounds read low)?
**A.** The normalized growth was 1.03.

**Q.** And the normalized growth (locus YOR083W, strain WHI5, active compounds read low)?
**A.** The normalized growth was 0.909.

**Q.** What about the normalized growth (locus YOR106W, strain vam3, active compounds read low) of the same molecule?
**A.** Its normalized growth is 0.697 (active).

**Q.** And the normalized growth (locus YOR136W, strain idh2, active compounds read low)?
**A.** The normalized growth was 0.94.

**Q.** What about the normalized growth (locus YOR144C, strain elg1, active compounds read low) of the same molecule?
**A.** Its normalized growth is 0.888 (active).

**Q.** What about the normalized growth (locus YOR184W, strain ser1, active compounds read low) of the same molecule?
**A.** Its normalized growth is 0.632 (active).

**Q.** And the normalized growth (locus YOR231W, strain MKK1, active compounds read low)?
**A.** Its normalized growth is 0.942.

**Q.** And the normalized growth (locus YOR265W, strain rbl2, active compounds read low)?
**A.** The normalized growth was 0.945.

**Q.** What about the normalized growth (locus YOR270C, strain vph1, active compounds read low) of the same molecule?
**A.** Its normalized growth is 0.517 (active).

**Q.** And the normalized growth (locus YOR290C, strain snf2, active compounds read low)?
**A.** The normalized growth was 0.944.

**Q.** And the normalized growth (locus YOR316C, strain cot1, active compounds read low)?
**A.** The normalized growth was 0.979.

**Q.** What about the normalized growth (locus YPL051W, strain arl3, active compounds read low) of the same molecule?
**A.** The normalized growth was 0.664 (active).

**Q.** What about the normalized growth (locus YPL055C, strain LGE1, active compounds read low) of the same molecule?
**A.** The normalized growth was 0.734 (active).

**Q.** And the normalized growth (locus YPL078C, strain atp4, active compounds read low)?
**A.** Its normalized growth is 0.897.

**Q.** What about the normalized growth (locus YPL106C, strain sse1, active compounds read low) of the same molecule?
**A.** The normalized growth was 0.993.

**Q.** What about the normalized growth (locus YPL240C, strain hsp82, active compounds read low) of the same molecule?
**A.** Its normalized growth is 0.955.

**Q.** What about the normalized growth (locus YPL256C, strain CLN2, active compounds read low) of the same molecule?
**A.** Its normalized growth is 0.893.

**Q.** What about the normalized growth (locus YPR119W, strain clb2, active compounds read low) of the same molecule?
**A.** The normalized growth was 0.956.

**Q.** And the normalized growth (locus YPR141C, strain kar3, active compounds read low)?
**A.** Its normalized growth is 0.962.

**Q.** And the normalized growth (locus YPR163C, strain tif3, active compounds read low)?
**A.** The normalized growth was 0.524 (active).

**Q.** And the normalized growth (locus YPR167C, strain met16, active compounds read low)?
**A.** Its normalized growth is 0.939.

**Q.** And the normalized growth (strain wtn01, active compounds read low)?
**A.** Its normalized growth is 0.817 (active).
